Source: PubChem BioAssay
A number with no mark means an inactive call.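 Rule for the calls: active = RAM network inhibition above 8.4% in each of two replicates, 3 SD over the compound average; inconclusive = above 8.4% inhibition in only one replicate; inactive = 8.4% inhibition or less in each replicate.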

Test: RAM signaling pathway blockade in yeast – S. cerevisiae, Pdr1DBD-CYC8 efflux-inhibited sensitized strain, primary screen (AID 1298);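 note: 0% = DMSO untreated cells without growth and 100% = 10 µM 1-NA-PP1 full growth; higher means more yeast growth rescued from 5-FOA killing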
Settings: S. cerevisiae cbk1-as DSE1-URA3 strain, 5-FOA growth OD615, 2 d; at 50 µM; active compounds read high

Q: Which RAM network inhibition does the source give for `CC1CCc2nn(CC(=O)NCc3ccc4c(c3)OCO4)cc2C1` (stereo not given) here?
A: 1.68%

Q: With `CCC(C)(C(=O)NC1CCCC1)N(Cc1cccs1)C(C)=O` (stereo not given) as the molecule, how does the RAM network inhibition read?
A: 4.23%

Q: For `COc1ccc(CCNC(=O)c2cnn3ccccc23)c(OC)c1OC`, which RAM network inhibition is on record?
A: 3.06%

Q: With `CC1CCCN(S(=O)(=O)c2coc(C(N)=O)c2)C1` (stereo not given) as the molecule, how does the RAM network inhibition read?
A: 2.99%

Q: Which RAM network inhibition does the source give for `Cn1c(C(=O)NCC2CCCO2)cc2c(=O)n(C)c3ccccc3c21` (stereo not given) here?
A: 0.71%

Q: Which RAM network inhibition does the source give for `O=C(Nc1cnn(Cc2ccc(Cl)cc2Cl)c1)c1noc2c1CCCC2` here?
A: 4.07%

Q: With `Clc1cccc(N2CCN(Cc3nc(-c4ccccc4)no3)CC2)c1` as the molecule, how does the RAM network inhibition read?
A: 4.99%

Q: For `COC(=O)C1=C(C)NC(C)=C(C(=O)OC)C1C1CC=CCC1` (stereo not given), which RAM network inhibition is on record?
A: 8.09%

Q: With `Cc1nnc(SCC(=O)NCc2ccccc2)s1` as the molecule, how does the RAM network inhibition read?
A: 4.69%

Q: With `CC1=C(C(=O)Nc2ccc(F)cc2)C(c2cccc(C)c2)n2nc(CCCO)nc2N1` (stereo not given) as the molecule, how does the RAM network inhibition read?
A: 1.3%

Q: With `CCOc1ccc(OCCCCN(C)C)cc1` as the molecule, how does the RAM network inhibition read?
A: 6.13%

Q: Which RAM network inhibition does the source give for `CCCC(=O)C1=C(N(C)c2ccccc2)CC(C)(C)C(C(=O)OC)C1=O` (stereo not given) here?
A: 0.26%

Q: With `CC1Cc2ccccc2N1C(=O)C12CCC(C)(C(=O)C1)C2(C)C` (stereo not given) as the molecule, how does the RAM network inhibition read?
A: 6.06%

Q: With `CC1CN(c2ccc(Oc3ccccc3)cc2)c2nc3c(c(=O)n(CC(N)=O)c(=O)n3C)n2C1` (stereo not given) as the molecule, how does the RAM network inhibition read?
A: 6.01%

Q: For `COc1ccc(N2CCN(C(c3ccccc3)c3sc4nc(C)nn4c3O)CC2)cc1` (stereo not given), which RAM network inhibition is on record?
A: -0.02%

Q: Which RAM network inhibition does the source give for `O=C(CCn1c(=O)oc2ccccc21)NCc1ccco1` here?
A: 2.93%

Q: Which RAM network inhibition does the source give for `COc1cccc(C2CC(c3ccc(C)cc3)n3nc(N)nc3N2)c1` (stereo not given) here?
A: 7.85%

Q: With `Cc1onc(-c2c(Cl)cccc2Cl)c1C(=O)NCC1CCCO1` (stereo not given) as the molecule, how does the RAM network inhibition read?
A: -0.45%

Q: For `CC(=O)Nc1cccc(NC(=O)CSc2nn3c(=O)c(C)nnc3s2)c1`, which RAM network inhibition is on record?
A: 4.27%

Q: For `Cc1ccc2cc(CCNC(=O)C(C)C)c(=O)[nH]c2c1C`, which RAM network inhibition is on record?
A: 6.36%

Q: Which RAM network inhibition does the source give for `CCOC(=O)c1c(C)n(C)c2c(C)cc(O)c(OC(C)=O)c12` here?
A: 1.23%

Q: Which RAM network inhibition does the source give for `CC(C)(O)C#Cc1ccc(C(=O)N2CCN(C(=O)c3ccco3)CC2)cc1` here?
A: 2.19%

Q: With `COc1ccc(-n2ncc3c(N4CCC(C)CC4)ncnc32)cc1` as the molecule, how does the RAM network inhibition read?
A: 1.63%

Q: With `CCc1nc2sc(C)c(C)c2c(=O)n1CCO` as the molecule, how does the RAM network inhibition read?
A: 2.87%

Q: With `COc1cc2c(cc1OC)CN(C(=O)CSc1nc3[nH]ncc3c(=O)n1-c1ccccc1)CC2` as the molecule, how does the RAM network inhibition read?
A: 2.58%

Q: Which RAM network inhibition does the source give for `Cc1ccccc1-n1c(Cn2c(=O)sc3ccccc32)nnc1SCC(N)=O` here?
A: 4.35%

Q: With `Cc1nc2sc(C(c3cccs3)N3CCOCC3)c(O)n2n1` (stereo not given) as the molecule, how does the RAM network inhibition read?
A: 1.99%

Q: With `Cc1nc2ccccc2c2oc(C(=O)N3CCN(C(=O)c4ccco4)CC3)cc12` as the molecule, how does the RAM network inhibition read?
A: 2.11%

Q: For `CCC(C)NC(=O)c1cn(CC)c2ccc(S(=O)(=O)N(C)C)cc2c1=O` (stereo not given), which RAM network inhibition is on record?
A: 1.7%

Q: Which RAM network inhibition does the source give for `O=C(OCN1C(=O)c2ccccc2C1=O)C1CCCCC1` here?
A: 0.77%

Q: For `O=C(Nc1nc(-c2ccccn2)cs1)C1CC1`, which RAM network inhibition is on record?
A: 0.89%

Q: Which RAM network inhibition does the source give for `COCCOC(=O)C1=C(C)N=c2s/c(=C\c3cccs3)c(=O)n2C1c1cccs1` (stereo not given) here?
A: 6.91%

Q: For `CCOC(=O)c1sc2nc(NC(=O)C(C)(C)C)sc2c1C`, which RAM network inhibition is on record?
A: 3.13%

Q: For `Cn1c(Cc2ccccc2)nnc1SCC(=O)NC1CCCCC1`, which RAM network inhibition is on record?
A: 1.4%

Q: With `CCCNC(=O)C1CC(=O)N(c2ccc(OCC(=O)Nc3cc(C)cc(C)c3)cc2)C1` (stereo not given) as the molecule, how does the RAM network inhibition read?
A: 4.16%

Q: Which RAM network inhibition does the source give for `O=P(O)(CN1CCCCCC1)CN1CCCCCC1` here?
A: 4.85%

Q: With `O=c1oc2c3c4c(cc2cc1-c1nc2ccccc2[nH]1)CCCN4CCC3` as the molecule, how does the RAM network inhibition read?
A: 2.41%

Q: Which RAM network inhibition does the source give for `CCOC(=O)c1[nH]c(C)c(C(=O)NC)c1C` here?
A: -1.66%

Q: With `CCCOc1ccc(C2C(C(=O)OC)=CN(CCOC)C=C2C(=O)OC)cc1` as the molecule, how does the RAM network inhibition read?
A: 5.46%

Q: Which RAM network inhibition does the source give for `CCCCN(CC)CCCNC(=O)c1cc2c(=O)n(C)c3ccccc3c2n1C` here?
A: 1.02%
